The campaign covered roughly 5,500 compounds. About 2,000 (36%) were called active. Not shown: some 18% with an inconclusive outcome. No stated cut-off is given here; in the data, active means normalized growth mostly below about 0.91 (no sharp cut-off); inconclusive means no clear call, values can overlap the other calls; inactive means mostly above about 0.92. This is one part of the list.
Assay: chemical genetic growth profiling, strain panel (AID 1159580);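 further: tested at 20 µM; growth read once vehicle control cultures reached saturation at 30 °C; 1 = growth at the plate median or of vehicle wells; lower values mean less growth of the strain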
Conditions: growth OD

Measured: normalized growth

C/C=C(/C)C(=O)O[C@@H]1[C@H](OC(C)=O)[C@@]2(CO)C(CC1(C)C)C1=CCC3[C@@]4(C)CC[C@H](O[C@@H]5O[C@H](C(=O)O)[C@@H](O[C@@H]6O[C@H](CO)[C@@H](O)[C@H](O)[C@H]6O)[C@H](O)[C@H]5O[C@@H]5O[C@H](CO)[C@@H](O)[C@H](O)[C@H]5O)[C@](C)(CO)C4CC[C@@]3(C)[C@]1(C)C[C@H]2O (some centres not stated)
inactive: S. cerevisiae deletion strains, locus YKL009W, strain mrt4, hits give low values 1.06 | S. cerevisiae deletion strains, locus YKL068W, hits give low values 1.01 | S. cerevisiae deletion strains, locus YKL085W, strain MDH1 (second series), hits give low values 1.06 | S. cerevisiae deletion strains, locus YKL085W, strain MDH1, hits give low values 1.06 | S. cerevisiae deletion strains, locus YKL160W, strain elf1, hits give low values 1.02 | S. cerevisiae deletion strains, locus YKR001C, strain vps1, hits give low values 1.01 | S. cerevisiae deletion strains, locus YKR026C, strain gcn3, hits give low values 0.99 | S. cerevisiae deletion strains, locus YKR091W, strain srl3, hits give low values 0.99 | S. cerevisiae deletion strains, locus YLL001W, strain dnm1, hits give low values 1.01 | S. cerevisiae deletion strains, locus YLL026W, hits give low values 0.988 | S. cerevisiae deletion strains, locus YLL041C, strain sdh2, hits give low values 0.983 | S. cerevisiae deletion strains, locus YLR027C, strain aat2, hits give low values 0.996 | S. cerevisiae deletion strains, locus YLR039C, strain RIC1, hits give low values 1.04 | S. cerevisiae deletion strains, locus YLR058C, strain SHM2, hits give low values 1.01 | S. cerevisiae deletion strains, locus YLR102C, strain apc9, hits give low values 1.02 | S. cerevisiae deletion strains, locus YLR113W, strain HOG1, hits give low values 0.967 | S. cerevisiae deletion strains, locus YLR221C, strain rsa3, hits give low values 1 | S. cerevisiae deletion strains, locus YLR258W, strain gsy2, hits give low values 0.981 | S. cerevisiae deletion strains, locus YLR262C, strain YPT6 (second series), hits give low values 1.01 | S. cerevisiae deletion strains, locus YLR262C, strain YPT6, hits give low values 1.08 | S. cerevisiae deletion strains, locus YLR268W, strain sec22, hits give low values 1.04 | S. cerevisiae deletion strains, locus YLR320W, strain mms22, hits give low values 0.973 | S. cerevisiae deletion strains, locus YLR330W, strain CHS5, hits give low values 1.01 | S. cerevisiae deletion strains, locus YLR342W, strain FKS1 (second series), hits give low values 1.05 | S. cerevisiae deletion strains, locus YLR342W, strain FKS1, hits give low values 0.988 | S. cerevisiae deletion strains, locus YLR357W, strain rsc2, hits give low values 0.984 | S. cerevisiae deletion strains, locus YLR370C, strain arc18, hits give low values 0.992 | S. cerevisiae deletion strains, locus YLR371W, strain rom2, hits give low values 1.03 | S. cerevisiae deletion strains, locus YLR384C, strain iki3, hits give low values 1 | S. cerevisiae deletion strains, locus YLR418C, strain cdc73, hits give low values 1 | S. cerevisiae deletion strains, locus YML016C, strain PPZ1, hits give low values 1.01 | S. cerevisiae deletion strains, locus YML032C, strain rad52, hits give low values 1.03 | S. cerevisiae deletion strains, locus YML120C, strain ndi1, hits give low values 1.01 | S. cerevisiae deletion strains, locus YML124C, strain tub3, hits give low values 1.02 | S. cerevisiae deletion strains, locus YMR058W, strain fet3, hits give low values 0.99 | S. cerevisiae deletion strains, locus YMR078C, strain ctf18, hits give low values 1.02 | S. cerevisiae deletion strains, locus YMR125W, strain sto1, hits give low values 0.959 | S. cerevisiae deletion strains, locus YMR129W, hits give low values 0.979 | S. cerevisiae deletion strains, locus YMR205C, strain PFK2, hits give low values 0.925 | S. cerevisiae deletion strains, locus YMR223W, strain ubp8, hits give low values 1.02 | S. cerevisiae deletion strains, locus YMR231W, strain pep5, hits give low values 0.973 | S. cerevisiae deletion strains, locus YMR307W, strain GAS1, hits give low values 1.08 | S. cerevisiae deletion strains, locus YNL067W, strain RPL9B, hits give low values 1.02 | S. cerevisiae deletion strains, locus YNL071W, strain lat1, hits give low values 1 | S. cerevisiae deletion strains, locus YNL183C, strain NPR1, hits give low values 0.969 | S. cerevisiae deletion strains, locus YNL209W, strain ssb2, hits give low values 0.988 | S. cerevisiae deletion strains, locus YNL233W, strain BNI4, hits give low values 1.01 | S. cerevisiae deletion strains, locus YNL248C, strain rpa49, hits give low values 1.02 | S. cerevisiae deletion strains, locus YNL250W, strain rad50, hits give low values 1.04 | S. cerevisiae deletion strains, locus YNL271C, strain bni1, hits give low values 1.03 | S. cerevisiae deletion strains, locus YNL298W, strain CLA4, hits give low values 1.01 | S. cerevisiae deletion strains, locus YNL307C, strain MCK1, hits give low values 1.03 | S. cerevisiae deletion strains, locus YNL322C, strain KRE1 (second series), hits give low values 0.983 | S. cerevisiae deletion strains, locus YNL322C, strain KRE1, hits give low values 1.01 | S. cerevisiae deletion strains, locus YNR049C, strain mso1, hits give low values 0.982 | S. cerevisiae deletion strains, locus YNR052C, strain pop2, hits give low values 1.02 | S. cerevisiae deletion strains, locus YOL006C, strain TOP1, hits give low values 0.991 | S. cerevisiae deletion strains, locus YOL012C, strain htz1 1.42 | S. cerevisiae deletion strains, locus YOL147C, strain pex11, hits give low values 1.02 | S. cerevisiae deletion strains, locus YOR001W, strain rrp6, hits give low values 0.992 | S. cerevisiae deletion strains, locus YOR061W, strain CKA2, hits give low values 1.01 | S. cerevisiae deletion strains, locus YOR069W, strain VPS5, hits give low values 1 | S. cerevisiae deletion strains, locus YOR070C, strain gyp1, hits give low values 1 | S. cerevisiae deletion strains, locus YOR080W, strain dia2, hits give low values 0.968 | S. cerevisiae deletion strains, locus YOR083W, strain WHI5, hits give low values 1.02 | S. cerevisiae deletion strains, locus YOR106W, strain vam3, hits give low values 1.01 | S. cerevisiae deletion strains, locus YOR136W, strain idh2, hits give low values 1.02 | S. cerevisiae deletion strains, locus YOR144C, strain elg1, hits give low values 1.02 | S. cerevisiae deletion strains, locus YOR184W, strain ser1, hits give low values 1.02 | S. cerevisiae deletion strains, locus YOR231W, strain MKK1, hits give low values 0.967 | S. cerevisiae deletion strains, locus YOR265W, strain rbl2, hits give low values 0.993 | S. cerevisiae deletion strains, locus YOR270C, strain vph1, hits give low values 0.883 | S. cerevisiae deletion strains, locus YOR290C, strain snf2, hits give low values 0.966 | S. cerevisiae deletion strains, locus YOR316C, strain cot1, hits give low values 1.02 | S. cerevisiae deletion strains, locus YPL051W, strain arl3, hits give low values 1.02 | S. cerevisiae deletion strains, locus YPL055C, strain LGE1, hits give low values 1 | S. cerevisiae deletion strains, locus YPL078C, strain atp4, hits give low values 1.01 | S. cerevisiae deletion strains, locus YPL106C, strain sse1, hits give low values 0.981 | S. cerevisiae deletion strains, locus YPL240C, strain hsp82, hits give low values 1.01 | S. cerevisiae deletion strains, locus YPL241C, strain CIN2, hits give low values 1 | S. cerevisiae deletion strains, locus YPL256C, strain CLN2, hits give low values 0.967 | S. cerevisiae deletion strains, locus YPR119W, strain clb2, hits give low values 1.03 | S. cerevisiae deletion strains, locus YPR141C, strain kar3, hits give low values 1.04 | S. cerevisiae deletion strains, locus YPR163C, strain tif3, hits give low values 1.02 | S. cerevisiae deletion strains, locus YPR167C, strain met16, hits give low values 1.02 | S. cerevisiae deletion strains, strain wtn01, hits give low values 1.02 | S. cerevisiae strains, strain wild type, hits give low values 1.01

Source: PubChem BioAssay AID1159580 (chemical genetic matrix, 2015)
